From article PMC4336329 (PLoS ONE, 2015) come the findings set out here.

Screen size: about 310,000 compounds; about 14,000 (4.5%) showed an effect of 50% or more. Effects have a minus sign here. For the sample, strong results were picked, then their nearest neighbours and some compounds at random.
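Note: peak tail current of the secondary pulse compared with the same well before compound.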

Chain of human ether-à-go-go-related gene (hERG) potassium channel (Q12809 whole entry, looked up): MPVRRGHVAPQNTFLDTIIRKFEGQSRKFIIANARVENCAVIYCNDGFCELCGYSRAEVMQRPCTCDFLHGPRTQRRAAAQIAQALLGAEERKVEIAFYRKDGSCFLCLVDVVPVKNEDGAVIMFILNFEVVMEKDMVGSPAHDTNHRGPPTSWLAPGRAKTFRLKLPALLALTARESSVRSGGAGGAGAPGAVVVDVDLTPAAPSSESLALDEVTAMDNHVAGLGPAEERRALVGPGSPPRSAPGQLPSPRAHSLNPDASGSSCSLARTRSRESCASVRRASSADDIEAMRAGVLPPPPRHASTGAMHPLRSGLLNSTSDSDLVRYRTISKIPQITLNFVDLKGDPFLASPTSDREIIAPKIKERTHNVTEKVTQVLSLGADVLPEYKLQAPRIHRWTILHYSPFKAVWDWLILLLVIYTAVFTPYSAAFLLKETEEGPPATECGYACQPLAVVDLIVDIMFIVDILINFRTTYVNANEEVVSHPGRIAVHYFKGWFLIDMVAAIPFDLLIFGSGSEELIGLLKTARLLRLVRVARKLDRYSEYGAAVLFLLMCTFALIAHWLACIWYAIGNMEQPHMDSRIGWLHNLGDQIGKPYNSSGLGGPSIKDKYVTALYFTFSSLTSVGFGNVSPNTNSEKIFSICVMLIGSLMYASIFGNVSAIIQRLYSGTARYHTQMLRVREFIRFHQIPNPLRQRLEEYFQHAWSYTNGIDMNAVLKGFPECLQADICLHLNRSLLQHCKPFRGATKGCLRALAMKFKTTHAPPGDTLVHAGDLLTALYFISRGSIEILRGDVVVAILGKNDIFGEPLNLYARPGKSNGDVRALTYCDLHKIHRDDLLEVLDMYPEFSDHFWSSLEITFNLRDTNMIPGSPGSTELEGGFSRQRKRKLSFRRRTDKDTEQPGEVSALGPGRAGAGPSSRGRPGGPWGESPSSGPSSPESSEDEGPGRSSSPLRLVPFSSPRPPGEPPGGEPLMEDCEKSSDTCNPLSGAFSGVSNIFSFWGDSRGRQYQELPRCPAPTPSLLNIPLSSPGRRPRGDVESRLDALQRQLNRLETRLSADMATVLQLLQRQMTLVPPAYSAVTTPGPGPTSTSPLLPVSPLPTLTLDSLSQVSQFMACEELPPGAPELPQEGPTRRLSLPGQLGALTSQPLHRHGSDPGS

This assay has as its target human ether-à-go-go-related gene (hERG) potassium channel (human, UniProt Q12809). Kind of assay: primary screen, population patch clamp on CHO cells stably expressing hERG; higher = less effect of the substance.
As to `COc1ccc(/C=N\NC(=O)c2ccccc2)cc1COc1ccc(F)cc1`, the “hERG current change (%, negative = inhibition) at 10uM” value was -0.876%.

Turning to `CCn1nccc1C(=O)Nc1nc2ccccc2n1CCN1CCCCC1`, the “hERG current change (%, negative = inhibition) at 10uM” value was -39.8%.

`Cc1ccc2nc(NCc3ccc(F)cc3)c3nncn3c2c1`: the “hERG current change (%, negative = inhibition) at 10uM” value is 2.23%.

For `COc1ccc(-c2[nH]ncc2Oc2ccccc2OC)c(O)c1`, the “hERG current change (%, negative = inhibition) at 10uM” value was -11.3%.

Regarding `CCC1CCc2sc(C(=O)NCc3ccccn3)cc2C1` (stereo not drawn), the “hERG current change (%, negative = inhibition) at 10uM” value is given as -3.79%.

`Cc1ccc(C2=NN(CCC(=O)NCCCN3CCOCC3)C(=O)CC2)cc1`: the “hERG current change (%, negative = inhibition) at 10uM” value is -52.3%.

Turning to `Cc1ccc(CN2CCCC(C(=O)c3sccc3C)C2)o1` (stereo not drawn), the “hERG current change (%, negative = inhibition) at 10uM” value was found to be -11%.

Take `CC(C)C(=O)Nc1ccc2c(c1)nc(CCN1CCN(c3ccccn3)CC1)n2C`: the “hERG current change (%, negative = inhibition) at 10uM” value is -18.2%.

Take `C=CCn1c(=O)c2c(nc3n2CCCN3CCc2ccc(OC)c(OC)c2)n(C)c1=O`: the “hERG current change (%, negative = inhibition) at 10uM” value was -79.6%.

Consider `CCc1ccc(C(=O)Nc2cccc(-c3nn[nH]n3)c2)s1`, for which the “hERG current change (%, negative = inhibition) at 10uM” value is reported as 16.9%.

Consider `Cc1occc1C(=O)NC1CCCN(Cc2ccc(CC(C)C)cc2)C1` (stereo not drawn), for which the “hERG current change (%, negative = inhibition) at 10uM” value is recorded as -38%.

Turning to `CN1CCN(c2ccc(Cl)cc2NC(=O)/C=C/c2ccc(F)cc2)CC1`, the “hERG current change (%, negative = inhibition) at 10uM” value is reported as -75.6%.

Take `CN1CCN(C(=O)C2=C[C@H](c3ccc(C(F)(F)F)cc3)C[C@H](OCc3ccc(CO)cc3)O2)CC1`: the “hERG current change (%, negative = inhibition) at 10uM” value is listed as -40.4%.

`COc1ccc(C(=O)Nn2cnnc2)cc1OC`: the “hERG current change (%, negative = inhibition) at 10uM” value is 14.6%.

For `COc1ccc(-c2[nH]ncc2CN(Cc2nccn2C)C(C)C)c(F)c1`, the “hERG current change (%, negative = inhibition) at 10uM” value is on record as -39.7%.

`O=C(N/C(=C\c1cccc([N+](=O)[O-])c1)C(=O)N1CCOCC1)c1cccc(Br)c1`: the “hERG current change (%, negative = inhibition) at 10uM” value was -4.26%.

For `CCOC(=O)N1CCC(N2CCN(Cc3ccc(F)c(F)c3)C(CCO)C2)CC1` (stereo not drawn), the “hERG current change (%, negative = inhibition) at 10uM” value was -44.7%.

Regarding `COc1ccc(Nc2c3c(nc4ccccc24)CCCC3)cc1OC`, the “hERG current change (%, negative = inhibition) at 10uM” value is given as -73.2%.

For the molecule `Cc1nn(C)cc1/C=N/NC(=O)c1sc2ccccc2c1Cl`, the “hERG current change (%, negative = inhibition) at 10uM” value amounted to -6.47%.

As for `CCCCSc1nnc(CNC(=O)C23CC4CC(CC(C4)C2)C3)n1Cc1ccccc1`, the “hERG current change (%, negative = inhibition) at 10uM” value was -29.7%.

With `CCNc1ccc(C(=O)OCC)cc1NC(=O)c1cc(S(=O)(=O)N2CCOCC2)ccc1C`, the “hERG current change (%, negative = inhibition) at 10uM” value is -10.9%.

Turning to `Cn1nc(-c2ccc(N3CCCCC3)c(NC(=O)c3ccco3)c2)c2ccccc2c1=O`, the “hERG current change (%, negative = inhibition) at 10uM” value is 9.65%.

As to `CCO[C@H]1OC(C(=O)NCc2ccccc2)=C[C@@H](c2ccccc2)[C@@H]1CCCO`, the “hERG current change (%, negative = inhibition) at 10uM” value is on record as -19.6%.

On to `O=C(NCC(c1ccco1)N1CCc2ccccc21)c1ccccc1Cl` (stereo not drawn), for which the “hERG current change (%, negative = inhibition) at 10uM” value is -60.2%.

As to `COc1ccc(/C=C2\SC(=S)N(CCC(=O)NCCCn3ccnc3)C2=O)cc1`, the “hERG current change (%, negative = inhibition) at 10uM” value was found to be -28.5%.

As for `CCN(CC)CCCNC(=O)Cn1cnc2sc(C)c(S(=O)(=O)N3CCC(C)CC3)c2c1=O`, the “hERG current change (%, negative = inhibition) at 10uM” value is reported as 11.1%.

As to `O=S(=O)(NCc1ccccc1)c1ccc(-n2cccn2)cc1`, the “hERG current change (%, negative = inhibition) at 10uM” value came to -16.6%.

On to `CCCNC(=O)NC(=O)COC(=O)c1cccc(NS(=O)(=O)c2ccc(F)c(F)c2)c1`, for which the “hERG current change (%, negative = inhibition) at 10uM” value worked out at -12%.

In the case of `O=C(c1ccc(Cl)cc1)N1CCC(O)(CSc2ccccc2)CC1`, the “hERG current change (%, negative = inhibition) at 10uM” value was found to be -38.1%.

As for `COc1ccc2ccccc2c1C1CC(=O)N2CN(C)CSC2=C1C#N` (stereo not drawn), the “hERG current change (%, negative = inhibition) at 10uM” value was 12.7%.

Take `Fc1cccc(Cc2noc(CN3CCC(c4ccncc4)CC3)n2)c1`: the “hERG current change (%, negative = inhibition) at 10uM” value came out at -21.4%.

On to `CC(C)c1ccc(N(C(=O)c2ccco2)C(C(=O)NC2CCCC2)c2cccnc2)cc1` (stereo not drawn), for which the “hERG current change (%, negative = inhibition) at 10uM” value was -25.3%.

For the molecule `Cc1nn(CCCC(=O)O)c(C)c1[N+](=O)[O-]`, the “hERG current change (%, negative = inhibition) at 10uM” value is reported as 12.3%.

Turning to `COc1ccc(NC(=O)c2ccc(-c3ccc(-c4noc(C)n4)cc3C)cc2)cc1N1CCN(C)CC1.Cl`, the “hERG current change (%, negative = inhibition) at 10uM” value is given as -76%.

For the molecule `NNC(=O)CN1C(CN2CCOCC2)=Nc2ccc(Br)cc2C1c1ccccc1` (stereo not drawn), the “hERG current change (%, negative = inhibition) at 10uM” value was -48.9%.

As for `CCOc1ccc2nc(Cl)c(C3CC(c4ccco4)=NN3S(C)(=O)=O)cc2c1` (stereo not drawn), the “hERG current change (%, negative = inhibition) at 10uM” value is listed as -41.1%.

Consider `Cc1cccc(NC(=O)COC(=O)Cc2cccc(C(F)(F)F)c2)c1C`, for which the “hERG current change (%, negative = inhibition) at 10uM” value was 22.8%.

As for `Cc1ccc2nc(-c3cccc(Br)c3)cc(C(=O)NC3CC3)c2c1`, the “hERG current change (%, negative = inhibition) at 10uM” value was determined as 13.7%.

In the case of `COc1ccc(S(=O)(=O)N2CCN(C(=O)c3cc(-c4ccc(Br)cc4)n[nH]3)CC2)cc1OC`, the “hERG current change (%, negative = inhibition) at 10uM” value was -13.5%.

Turning to `CCN(CC)CCCNC(=O)c1cc(Cl)c(NC(=O)C2=C(C)OCCS2)cc1OC`, the “hERG current change (%, negative = inhibition) at 10uM” value is reported as -61.5%.

As to `O=C(Nc1ccccc1)NC1CCCCNC1=O` (stereo not drawn), the “hERG current change (%, negative = inhibition) at 10uM” value is on record as 21.4%.

As to `Nc1c(C(=O)NC23CC4CC(CC(C4)C2)C3)sc2nc3c(c(C(F)(F)F)c12)CCC3`, the “hERG current change (%, negative = inhibition) at 10uM” value is 0.00528%.

For `Cc1cccc(CSc2ccc3nnc(-c4cccs4)n3n2)c1`, the “hERG current change (%, negative = inhibition) at 10uM” value is 17.9%.

Regarding `O=[N+]([O-])c1ccc(C2CN=C(Nc3ccccc3)S2)cc1` (stereo not drawn), the “hERG current change (%, negative = inhibition) at 10uM” value is reported as -60.2%.

Turning to `CN(C)CCCNC(=S)N(Cc1cccs1)Cc1cc2cc3c(cc2[nH]c1=O)OCCO3`, the “hERG current change (%, negative = inhibition) at 10uM” value is reported as 6.79%.

Consider `O=c1[nH]c2ccccc2n1CCCOc1ccccc1`, for which the “hERG current change (%, negative = inhibition) at 10uM” value was 4.34%.

For the molecule `Cn1c2ccccc2c2nnc(SCC(=O)Nc3cccc(O)c3)nc21`, the “hERG current change (%, negative = inhibition) at 10uM” value turned out to be -45.6%.

On to `O=C(CN1C(=O)COc2ccccc21)NCCCN1CCN(Cc2ccccc2)CC1`, for which the “hERG current change (%, negative = inhibition) at 10uM” value is listed as -11.7%.

Take `O=C(CSc1nnc(-c2cccnc2)o1)NNC(=O)c1ccc(Br)cc1`: the “hERG current change (%, negative = inhibition) at 10uM” value is given as 2.19%.

In the case of `CC1C(=O)C(C)C(c2ccco2)NC1c1ccco1.Cl` (stereo not drawn), the “hERG current change (%, negative = inhibition) at 10uM” value was 13.9%.

Regarding `CC1CCN(Cc2c(C(=O)N/N=C/c3ccc(C(C)C)cc3)nnn2-c2nonc2N)CC1`, the “hERG current change (%, negative = inhibition) at 10uM” value is listed as 20.2%.

As to `Cc1c(OCC(=O)NCCCn2ccnc2)ccc2c3c(c(=O)oc12)CCC3`, the “hERG current change (%, negative = inhibition) at 10uM” value is -26.7%.

`CCOc1ccc(N2C(=O)CC(Cc3ccc(Br)cc3)C2=O)cc1` (stereo not drawn): the “hERG current change (%, negative = inhibition) at 10uM” value is listed as 5.77%.

In the case of `CC(C)Cn1c(N)c(C(=O)COC(=O)c2cc(F)cc(F)c2)c(=O)n(C)c1=O`, the “hERG current change (%, negative = inhibition) at 10uM” value is listed as -42.1%.

As for `Cc1ccc(S(=O)(=O)c2nc(S(C)(=O)=O)sc2N2CCC3(CC2)OCCO3)cc1`, the “hERG current change (%, negative = inhibition) at 10uM” value amounted to -34.3%.

In the case of `COc1ccc(CN(C(=O)c2cccs2)c2nccs2)cc1OC`, the “hERG current change (%, negative = inhibition) at 10uM” value is listed as -10.9%.

Turning to `CCCN1CCC(N2CCN(c3ccc([N+](=O)[O-])cc3)CC2)CC1`, the “hERG current change (%, negative = inhibition) at 10uM” value is recorded as -74.3%.
